From the supplement of paper PMC10849652
Of roughly 7,900 targets only a part is listed; those with a hit were picked by preference. About 0.6% of all pairs of compound and target were hits.

Columns and labels:
Assay in all cases: log2 fold change, soluble protein after heating vs DMSO (PISA); higher = thermal stabilisation; K562 cells, 10 uM, 30 min; active = over 0.2 and 3.5 SD of the protein, either way, in both replicates (recomputed)
[1] = compound: C1=CC=C(C=C1)[C@H](COC2=CC3=C(C=C2)NC(=O)N3)NC(=O)C4=CC=CN(C4=O)CC5=CC(=C(C=C5)F)F
Method in brief: (§1)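 K562 cells at 2×10^6 cells/mL were given 10 μM compound for 30 min. Aliquots then went through 3 min of heating across 48°C-58°C, were pooled, and were extracted in PBS with 0.5% NP-40 at 4°C, and the supernatant after 21,000xg for 90 min was quantified by TMTpro 16plex LC-MS/MS with channel sums equalised. Thermal stability relative to control samples, from duplicates, is given as log2 fold change.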

[2] = compound: CC1=C(SC2=C1C(=N[C@H](C3=NN=C(N32)C)CC(=O)N)C4=CC=C(C=C4)Cl)C
Method in brief: as §1

[3] = compound: CC1=C2C(=CC=C1)N=C(N(C2=O)C3=CC=CC=C3C)CN4C=NC5=C(N=CN=C54)N
Method in brief: as §1

[4] = compound: Cc1sc2c(c1C)C(c1ccc(Cl)cc1)=N[C@@H](CC(=O)OC(C)(C)C)c1nnc(C)n1-2
Method in brief: as §1

[5] = compound: c1ccc([C@@H]2C[C@H]2NC2CCNCC2)cc1
Method in brief: as §1

Measured: log2 fold change

ZBTB43 (UniProt O43298)
Sequence of UniProt O43298 (O43298 whole entry, looked up): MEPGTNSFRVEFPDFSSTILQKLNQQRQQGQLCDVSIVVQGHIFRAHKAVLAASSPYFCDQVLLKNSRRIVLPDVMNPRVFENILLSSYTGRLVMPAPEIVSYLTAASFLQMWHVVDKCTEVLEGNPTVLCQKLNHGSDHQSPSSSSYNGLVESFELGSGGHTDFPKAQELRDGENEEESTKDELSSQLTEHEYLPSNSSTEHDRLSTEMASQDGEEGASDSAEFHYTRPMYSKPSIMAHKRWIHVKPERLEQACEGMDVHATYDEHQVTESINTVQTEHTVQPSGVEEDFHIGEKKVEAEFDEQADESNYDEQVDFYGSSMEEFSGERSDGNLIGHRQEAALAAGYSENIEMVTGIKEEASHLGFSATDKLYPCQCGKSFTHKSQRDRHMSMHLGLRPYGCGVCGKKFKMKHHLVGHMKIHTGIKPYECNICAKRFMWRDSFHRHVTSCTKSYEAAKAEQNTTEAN
inactive: [1] -0.105 | [2] 0.013 | [3] 0.055 | [4] -0.097 | [5] -0.08

ZFPL1 (UniProt O95159)
Sequence of UniProt O95159 (O95159 whole entry, looked up): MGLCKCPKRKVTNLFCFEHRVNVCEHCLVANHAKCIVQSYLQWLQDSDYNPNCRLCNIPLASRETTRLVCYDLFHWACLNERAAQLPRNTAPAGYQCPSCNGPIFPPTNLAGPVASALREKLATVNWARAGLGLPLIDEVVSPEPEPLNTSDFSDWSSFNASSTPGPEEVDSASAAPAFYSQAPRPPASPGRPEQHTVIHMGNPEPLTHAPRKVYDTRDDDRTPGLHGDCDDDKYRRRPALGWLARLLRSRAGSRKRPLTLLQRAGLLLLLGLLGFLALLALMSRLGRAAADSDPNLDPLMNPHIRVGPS
inactive: [1] 0.09 | [2] 0.084 | [3] 0.063 | [4] -0.042 | [5] -0.032

ZDHHC20 (UniProt Q5W0Z9)
Sequence of UniProt Q5W0Z9 (Q5W0Z9 whole entry, looked up): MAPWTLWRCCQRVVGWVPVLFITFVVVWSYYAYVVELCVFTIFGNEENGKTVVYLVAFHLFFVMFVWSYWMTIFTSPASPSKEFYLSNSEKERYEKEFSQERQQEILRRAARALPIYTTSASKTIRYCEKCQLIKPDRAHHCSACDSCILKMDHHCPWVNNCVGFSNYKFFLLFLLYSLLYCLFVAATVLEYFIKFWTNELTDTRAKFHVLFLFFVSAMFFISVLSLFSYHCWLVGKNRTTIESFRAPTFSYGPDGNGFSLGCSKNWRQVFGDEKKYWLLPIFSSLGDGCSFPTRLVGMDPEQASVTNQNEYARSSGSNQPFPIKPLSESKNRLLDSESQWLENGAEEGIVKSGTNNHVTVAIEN
inactive: [1] -0.023 | [2] -0.001 | [3] -0.047 | [4] -0.061 | [5] 0.067

ZDHHC7 isoform 2 (UniProt Q9NXF8)
Sequence of UniProt Q9NXF8 (Q9NXF8 whole entry, looked up): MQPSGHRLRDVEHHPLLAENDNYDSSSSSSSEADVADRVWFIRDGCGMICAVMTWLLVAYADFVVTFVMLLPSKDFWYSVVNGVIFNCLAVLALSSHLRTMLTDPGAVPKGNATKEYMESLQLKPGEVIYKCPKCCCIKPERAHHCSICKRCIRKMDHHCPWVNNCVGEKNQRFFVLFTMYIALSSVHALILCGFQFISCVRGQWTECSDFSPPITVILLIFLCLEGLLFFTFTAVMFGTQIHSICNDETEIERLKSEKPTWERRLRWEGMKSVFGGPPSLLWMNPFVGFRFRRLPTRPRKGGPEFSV
inactive: [2] 0.088 | [3] 0.131 | [4] 0.135 | [5] 0.081

ZDHHC8 isoform 3 (UniProt Q9ULC8)
Sequence of UniProt Q9ULC8 (Q9ULC8 whole entry, looked up): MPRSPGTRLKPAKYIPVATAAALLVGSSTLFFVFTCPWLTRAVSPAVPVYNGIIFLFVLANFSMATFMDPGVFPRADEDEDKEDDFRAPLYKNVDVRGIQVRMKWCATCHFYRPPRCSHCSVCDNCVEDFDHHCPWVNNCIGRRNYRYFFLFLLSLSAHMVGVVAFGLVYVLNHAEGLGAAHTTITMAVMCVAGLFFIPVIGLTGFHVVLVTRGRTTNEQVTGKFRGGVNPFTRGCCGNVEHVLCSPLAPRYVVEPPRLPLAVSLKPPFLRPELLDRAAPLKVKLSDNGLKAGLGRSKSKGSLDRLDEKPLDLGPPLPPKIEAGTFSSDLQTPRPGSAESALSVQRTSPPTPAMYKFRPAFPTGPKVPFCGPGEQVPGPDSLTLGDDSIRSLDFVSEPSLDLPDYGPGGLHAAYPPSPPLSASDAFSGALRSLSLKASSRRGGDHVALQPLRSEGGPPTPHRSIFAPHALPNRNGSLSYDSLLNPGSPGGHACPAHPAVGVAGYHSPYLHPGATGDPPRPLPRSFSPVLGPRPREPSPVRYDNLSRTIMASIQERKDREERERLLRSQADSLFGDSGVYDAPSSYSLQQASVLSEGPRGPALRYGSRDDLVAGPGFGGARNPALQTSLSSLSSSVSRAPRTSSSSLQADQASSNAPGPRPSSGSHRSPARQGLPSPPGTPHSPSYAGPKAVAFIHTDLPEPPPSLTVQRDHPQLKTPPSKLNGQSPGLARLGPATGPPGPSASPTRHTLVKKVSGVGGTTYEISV
inactive: [1] 0.105 | [4] 0

ZBTB17 isoform 2 (UniProt Q13105)
inactive: [1] -0.08 | [4] -0.019

ZDHHC5 (UniProt Q9C0B5)
Sequence of UniProt Q9C0B5 (Q9C0B5 whole entry, looked up): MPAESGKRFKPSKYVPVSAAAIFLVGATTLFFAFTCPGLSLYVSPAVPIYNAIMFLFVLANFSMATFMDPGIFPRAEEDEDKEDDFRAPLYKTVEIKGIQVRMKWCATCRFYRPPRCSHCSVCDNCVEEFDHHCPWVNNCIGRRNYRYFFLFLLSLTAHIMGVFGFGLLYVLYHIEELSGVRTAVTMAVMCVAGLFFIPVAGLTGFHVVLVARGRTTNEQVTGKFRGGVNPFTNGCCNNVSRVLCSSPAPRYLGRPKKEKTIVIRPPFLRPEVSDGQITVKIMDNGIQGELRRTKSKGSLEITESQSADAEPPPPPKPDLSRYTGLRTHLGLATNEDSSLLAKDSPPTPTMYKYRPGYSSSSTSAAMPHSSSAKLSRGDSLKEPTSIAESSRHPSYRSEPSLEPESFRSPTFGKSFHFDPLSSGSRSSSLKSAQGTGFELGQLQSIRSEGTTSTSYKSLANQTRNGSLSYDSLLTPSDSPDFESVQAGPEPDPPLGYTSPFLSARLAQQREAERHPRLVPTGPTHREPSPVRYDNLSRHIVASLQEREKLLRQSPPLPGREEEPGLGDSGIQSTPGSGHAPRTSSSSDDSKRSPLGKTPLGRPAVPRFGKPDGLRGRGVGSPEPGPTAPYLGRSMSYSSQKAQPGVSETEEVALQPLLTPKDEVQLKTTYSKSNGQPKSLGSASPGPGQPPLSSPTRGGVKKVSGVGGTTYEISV
inactive: [1] 0.015 | [2] 0.007 | [3] 0.04 | [4] -0.013 | [5] 0.077

YIPF5 isoform 3 (UniProt Q969M3)
Sequence of UniProt Q969M3 (Q969M3 whole entry, looked up): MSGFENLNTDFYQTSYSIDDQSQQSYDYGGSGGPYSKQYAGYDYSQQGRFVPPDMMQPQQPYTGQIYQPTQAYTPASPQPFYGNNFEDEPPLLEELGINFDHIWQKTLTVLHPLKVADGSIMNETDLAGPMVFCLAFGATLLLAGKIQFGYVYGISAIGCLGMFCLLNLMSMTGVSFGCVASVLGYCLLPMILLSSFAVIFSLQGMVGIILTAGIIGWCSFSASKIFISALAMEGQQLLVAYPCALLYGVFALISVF
inactive: [1] 0 | [2] 0.025 | [3] 0.018 | [4] 0.002 | [5] 0.08

YOD1 (UniProt Q5VVQ6)
Sequence of UniProt Q5VVQ6 (Q5VVQ6 whole entry, looked up): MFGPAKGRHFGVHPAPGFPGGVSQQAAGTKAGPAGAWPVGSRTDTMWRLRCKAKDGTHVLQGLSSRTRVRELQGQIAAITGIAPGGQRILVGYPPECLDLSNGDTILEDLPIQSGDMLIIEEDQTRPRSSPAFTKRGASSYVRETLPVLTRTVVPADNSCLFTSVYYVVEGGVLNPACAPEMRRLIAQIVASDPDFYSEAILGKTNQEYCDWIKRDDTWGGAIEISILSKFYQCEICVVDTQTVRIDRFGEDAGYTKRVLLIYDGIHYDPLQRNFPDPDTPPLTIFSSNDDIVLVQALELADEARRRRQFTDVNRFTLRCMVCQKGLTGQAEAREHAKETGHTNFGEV
inactive: [1] -0.071 | [2] 0.035 | [3] 0.063 | [4] -0.005 | [5] 0.046

YWHAB (UniProt P31946)
Sequence of UniProt P31946 (P31946 whole entry, looked up): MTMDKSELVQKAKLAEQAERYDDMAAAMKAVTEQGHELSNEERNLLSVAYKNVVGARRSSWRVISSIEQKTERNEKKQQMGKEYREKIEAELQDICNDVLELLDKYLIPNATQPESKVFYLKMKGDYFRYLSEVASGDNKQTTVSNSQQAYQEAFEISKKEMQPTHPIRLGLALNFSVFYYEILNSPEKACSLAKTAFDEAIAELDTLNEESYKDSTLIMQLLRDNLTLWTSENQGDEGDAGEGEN
inactive: [1] -0.024 | [2] 0.024 | [3] -0.01 | [4] -0.004 | [5] -0.03

ZWILCH (UniProt Q9H900)
Sequence of UniProt Q9H900 (Q9H900 whole entry, looked up): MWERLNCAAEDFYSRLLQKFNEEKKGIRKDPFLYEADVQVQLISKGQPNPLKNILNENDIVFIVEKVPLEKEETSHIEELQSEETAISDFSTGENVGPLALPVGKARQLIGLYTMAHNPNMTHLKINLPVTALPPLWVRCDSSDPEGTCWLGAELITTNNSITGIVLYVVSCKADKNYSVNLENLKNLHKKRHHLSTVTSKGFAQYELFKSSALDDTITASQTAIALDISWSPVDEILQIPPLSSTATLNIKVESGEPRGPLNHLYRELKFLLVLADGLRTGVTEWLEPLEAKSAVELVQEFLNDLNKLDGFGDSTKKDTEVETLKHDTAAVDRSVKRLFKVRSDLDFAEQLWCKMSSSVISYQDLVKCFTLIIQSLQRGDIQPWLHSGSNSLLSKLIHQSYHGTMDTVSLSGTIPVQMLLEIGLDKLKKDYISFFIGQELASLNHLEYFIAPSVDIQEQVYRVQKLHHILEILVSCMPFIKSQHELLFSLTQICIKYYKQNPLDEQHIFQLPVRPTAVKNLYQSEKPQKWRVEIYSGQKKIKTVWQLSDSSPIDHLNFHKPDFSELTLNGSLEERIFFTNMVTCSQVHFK
inactive: [1] -0.077 | [2] 0.036 | [3] 0.063 | [4] 0.037 | [5] 0.002

ZCCHC17 (UniProt Q9NP64)
Sequence of UniProt Q9NP64 (Q9NP64 whole entry, looked up): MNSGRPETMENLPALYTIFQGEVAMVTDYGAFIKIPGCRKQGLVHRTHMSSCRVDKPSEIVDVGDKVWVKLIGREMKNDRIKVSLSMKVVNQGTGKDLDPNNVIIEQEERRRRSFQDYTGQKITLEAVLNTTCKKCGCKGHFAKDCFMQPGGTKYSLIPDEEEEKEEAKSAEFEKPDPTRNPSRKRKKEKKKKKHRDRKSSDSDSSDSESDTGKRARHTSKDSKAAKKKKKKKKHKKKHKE
inactive: [3] -0.124
